PAX8 inh HTS: inhibitors of PAX8 transcriptional activity in RMG-I cells; AID 652154; actives 1.2% (n = 360,000); RMG-I TPO-luciferase reporter, SteadyGlo, 24 h; inhibition, % at 12.6 µM;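 active = mean replicate inhibition at least 60% with every replicate also reaching 60%; inconclusive = only one of the two criteria is met; inactive = mean below 60% and not all replicates reaching 60%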;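 also: luciferase light reporting Pax8 driven TPO promoter activity; plate controls were median of neutral control wells for no effect and mitoxantrone controls for full effect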
TRPM1 prom inh: MITF TRPM1 promoter inhibition in SK-MEL-5 cells; SK-MEL-5 TRPM1 promoter luciferase, 24 h; inhibition, % at 12.5 µM; actives 0.83% (n = 330,000);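 active = mean inhibition across replicates of 60% or more, whatever share of single replicates reaches that level; inconclusive = some that reach 60%, reason not given; inactive = mean inhibition across replicates below 60%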
EBV LMP1 NFkB: reduces LMP1-driven NF-kappaB luciferase signal | LMP1-induced NF-kappaB luciferase reporter cells, luminescence | inhibition, % at 12.5 µM | actives 0.69% (n = 350,000) | AID 504558; in the data active = inhibition above about 41%; inconclusive = no clear call, values can overlap the other calls;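 also: 0% = neutral control wells and 100% = reference inhibitor control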
HIF-2a inh: blocks HIF-2a reporter activity; AID 624352; inhibition, % at 18.8 µM; 786-0 RCC cells HIF-2a reporter, luciferase luminescence, overnight; actives 0.72% (n = 360,000);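 active = inhibition of the luminescence signal of 40% or more relative to plate controls, in a single-dose primary screen at 18.75 µM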
Peg3 promoter: reduces Peg3 promoter-driven luciferase expression in HeLa; HeLa PEG-Prom luciferase reporter, luminescence, overnight; inhibition, % at 20 µM; actives 1.7% (n = 360,000); AID 588405;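 active = inhibition of at least 50% at 20 µM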
Shn3 inh set2: inhibitors of Schnurri-3 3'UTR reporter in osteoblasts; Clone20 osteoblast Shn3 3'UTR firefly luciferase, 24 h; inhibition, % at 12.5 µM; actives 0.52% (n = 360,000);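 active = mean inhibition of at least 75% with every replicate also reaching 75%; inconclusive = mean inhibition at least 75% but some replicate below; inactive = mean inhibition below 75%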;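 also: 0% = median of neutral control wells and 100% = pilot-screen positive control compound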
The depositor's hits bear a star; ! = not active in a repeat. Sampled rows, rich in hits. Any-hit rate of the full collection: about 2.8%.

Results for CCOC(=O)N1CCN(c2c(N3CCN(c4cccc(C)c4C)CC3)c(=O)c2=O)CC1 ?
PAX8 inh HTS: 2; EBV LMP1 NFkB: -2; HIF-2a inh: 12; Peg3 promoter: 4; Shn3 inh set2: 14

What do the screens show for `COc1ccc(CC(=O)Nc2cccc(-c3nnc(-c4ccccc4)o3)c2)cc1OC`?
TRPM1 prom inh: 42; EBV LMP1 NFkB: 25; HIF-2a inh: -297; Peg3 promoter: 100*; Shn3 inh set2: 64

Results for Cc1ccc(C(=O)OCC(=O)c2cc(C)n(CC3CCCO3)c2C)cc1 (centres undefined) ?
PAX8 inh HTS: -136; TRPM1 prom inh: -61; EBV LMP1 NFkB: -15; HIF-2a inh: -92; Peg3 promoter: -262; Shn3 inh set2: -73

How did CC1=NNC(=O)/C1=C\c1cn(-c2ccccc2)nc1-c1ccc(F)cc1 do in these assays?
TRPM1 prom inh: 92*; EBV LMP1 NFkB: 2; HIF-2a inh: 94*; Peg3 promoter: 112*; Shn3 inh set2: 85

How did Cc1ccc(NC(=O)c2csc(-c3ccccc3)c2C)cc1 do in these assays?
PAX8 inh HTS: 14; TRPM1 prom inh: 16; EBV LMP1 NFkB: 45*; HIF-2a inh: 18; Peg3 promoter: 30; Shn3 inh set2: 56

How did O=C(O)c1ccc(N/N=C/c2cn(Cc3ccc(F)cc3)c3ccccc23)cc1 do in these assays?
PAX8 inh HTS: -172; TRPM1 prom inh: -18; EBV LMP1 NFkB: -10; HIF-2a inh: -157; Peg3 promoter: -118; Shn3 inh set2: -44

What do the screens show for `O=C(COC(=O)[C@H](Cc1c[nH]c2ccccc12)NC(=O)c1cccs1)NCc1ccccc1`?
PAX8 inh HTS: 66*; TRPM1 prom inh: 6; EBV LMP1 NFkB: -12; HIF-2a inh: 6; Peg3 promoter: 1; Shn3 inh set2: -12

How did CCn1cc(C2Nc3ccccc3C(=O)N2O)c(C)n1 (centres undefined) do in these assays?
TRPM1 prom inh: -29; EBV LMP1 NFkB: 47*; HIF-2a inh: -100; Peg3 promoter: -77; Shn3 inh set2: -12

Results for CNC[C@@H]1Oc2cc(C#CC3(O)CCCC3)ccc2S(=O)(=O)N([C@H](C)CO)C[C@H]1C ?
PAX8 inh HTS: 17

What do the screens show for `Cc1noc(C)c1S(=O)(=O)N(C)C[C@@H]1OCCCC[C@H](C)Oc2ccc(NS(=O)(=O)c3ccccc3)cc2C(=O)N([C@H](C)CO)C[C@H]1C`?
PAX8 inh HTS: -7

Results for O=C(Nc1ccccc1F)N[C@H]1CC[C@@H](CCNS(=O)(=O)c2ccccc2)O[C@H]1CO ?
PAX8 inh HTS: 7

What do the screens show for `CSc1nc(C)cc(C)c1C#N`?
TRPM1 prom inh: -20; EBV LMP1 NFkB: 94*; HIF-2a inh: 11; Peg3 promoter: -14; Shn3 inh set2: 1

How did Cc1csc(NC(=O)C(C)Oc2ccc(Br)cc2)n1 (centres undefined) do in these assays?
PAX8 inh HTS: 106*; TRPM1 prom inh: -7; EBV LMP1 NFkB: -3; HIF-2a inh: -16; Peg3 promoter: -20; Shn3 inh set2: 10

How did Cc1ccc(S(=O)(=O)Nc2ccc3c(c2)C(=O)N([C@@H](C)CO)C[C@@H](C)[C@@H](CN(C)S(=O)(=O)c2ccccc2)OCCCC[C@H](C)O3)cc1 do in these assays?
PAX8 inh HTS: 3; EBV LMP1 NFkB: 2; HIF-2a inh: 7; Peg3 promoter: 7; Shn3 inh set2: 21

Results for O=C(O)CSc1nnc(-c2ccc3c(c2)OCO3)o1 ?
TRPM1 prom inh: -6; EBV LMP1 NFkB: 1; HIF-2a inh: 22; Peg3 promoter: 9; Shn3 inh set2: -13

What do the screens show for `Cc1nnsc1C(=O)N/N=C/c1ccc2ccccc2c1O`?
PAX8 inh HTS: inconclusive; TRPM1 prom inh: 69*; EBV LMP1 NFkB: 48*; HIF-2a inh: 3; Peg3 promoter: 44; Shn3 inh set2: 81

What do the screens show for `COc1ccc(CC2C(=O)NC(C)C(=O)N(C)C3Cc4ccc(cc4)Oc4cc(ccc4O)CC(C(=O)NC(C)C(=O)NC(C)C(=O)N2C)N(C)C3=O)cc1` (centres undefined)?
PAX8 inh HTS: 110*; TRPM1 prom inh: 98*; EBV LMP1 NFkB: 82*; HIF-2a inh: 82*; Peg3 promoter: 97*; Shn3 inh set2: 95*

Results for O=C(CNC(=O)Cc1ccccc1)NCc1cccc(C(F)(F)F)c1 ?
PAX8 inh HTS: 15; TRPM1 prom inh: 1; EBV LMP1 NFkB: -2; HIF-2a inh: 8; Peg3 promoter: 18; Shn3 inh set2: -6

How did CCOC(=O)c1c(-c2ccccc2)oc2ccc(OCC(O)CNCCN(C)C)cc12 (centres undefined) do in these assays?
PAX8 inh HTS: 36; TRPM1 prom inh: 66*; EBV LMP1 NFkB: 5; HIF-2a inh: 10; Peg3 promoter: 100*; Shn3 inh set2: 15

Results for CN(C)CCCN(C(=O)/C=C/c1cccs1)c1nc2c(F)cccc2s1 ?
PAX8 inh HTS: -23; TRPM1 prom inh: 54; EBV LMP1 NFkB: -4; HIF-2a inh: 14; Peg3 promoter: 106*; Shn3 inh set2: -18

What do the screens show for `CN(C(=O)COC(=O)c1nc(Cl)c(Cl)c(Cl)c1Cl)C1CCS(=O)(=O)C1` (centres undefined)?
PAX8 inh HTS: 4; TRPM1 prom inh: 94*; EBV LMP1 NFkB: -137; HIF-2a inh: 40; Peg3 promoter: 107*; Shn3 inh set2: 65

Results for O=C(Cc1ccccc1)N1CC[C@H]2[C@H](CO)Nc3ccc(C4=CCCCC4)cc3[C@H]21 ?
PAX8 inh HTS: 82*

How did C[C@H](CO)N1C[C@H](C)[C@@H](CN(C)S(=O)(=O)c2ccc(-c3ccccc3)cc2)OCc2cn(nn2)CCCC1=O do in these assays?
PAX8 inh HTS: 76*!; EBV LMP1 NFkB: 4; HIF-2a inh: -4; Peg3 promoter: -8; Shn3 inh set2: -8

Results for CO[C@@H]1CN(C)C(=O)c2ccc(NC(=O)Cc3ccccc3)cc2OC[C@H](C)N(C)C[C@@H]1C ?
PAX8 inh HTS: 4

What do the screens show for `COc1ccccc1C(c1nnnn1CCc1ccccc1)N1CCN(c2ccccc2)CC1` (centres undefined)?
TRPM1 prom inh: -2; EBV LMP1 NFkB: 4; HIF-2a inh: 17; Peg3 promoter: 22; Shn3 inh set2: 38

What do the screens show for `Cc1ccc(P(=O)(CSC(=N)N)c2ccc(C)cc2)cc1`?
PAX8 inh HTS: 24; TRPM1 prom inh: 7; EBV LMP1 NFkB: -19; HIF-2a inh: 14; Peg3 promoter: -29; Shn3 inh set2: -12

What do the screens show for `COc1cc(OC)nc(C(NC(=O)C2CCN(Cc3c[nH]c4ccccc34)CC2)c2ccc(Cl)cc2)n1` (centres undefined)?
PAX8 inh HTS: 43; HIF-2a inh: -1; Peg3 promoter: 101*; Shn3 inh set2: -3

How did CC(O)(c1ccc(F)c(F)c1)c1nc(-c2ccc(Cl)cc2)cs1 (centres undefined) do in these assays?
PAX8 inh HTS: -3; HIF-2a inh: 2; Peg3 promoter: 76*; Shn3 inh set2: 7

Results for Cc1c(CCOC(=O)CC23CC4CC(CC(C4)C2)C3)sc[n+]1Cc1ccccc1 ?
PAX8 inh HTS: 52; TRPM1 prom inh: 18; EBV LMP1 NFkB: 0; HIF-2a inh: 3; Peg3 promoter: -8; Shn3 inh set2: 25

Screening data deposited in PubChem BioAssay by several laboratories.
